Source: PubChem BioAssay (NCI)
The panel holds about 79,000 compounds, 15% with a hit somewhere; the sample as a whole holds those more often. Cut-off read from the data, not from the text of the source: active = growth inhibition above about 70%; inactive = the rest.

How the values were obtained:
[1] = NCI Yeast Anticancer Drug Screen. Data for the rad52 strain (AID 147);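 note: 0% = growth of vehicle-treated control cultures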; conditions: S. cerevisiae rad52 mutant growth inhibition, active compounds read high
Outline: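 Growth of repair-deficient yeast cells was compared between compound-treated and vehicle-treated cultures to give percent inhibition.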

[2] = NCI Yeast Anticancer Drug Screen. Data for the wt1 strain (AID 149);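 note: 0% = growth of vehicle-treated wt1 cultures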; conditions: S. cerevisiae wt1 strain (SPY 50644) growth inhibition, active compounds read high
Outline: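 Growth inhibition read against vehicle controls after compound exposure of the wt1 yeast strain.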

[3] = NCI Yeast Anticancer Drug Screen. Data for the mgt1 strain (AID 153); conditions: S. cerevisiae mgt1 mutant growth inhibition, active compounds read high
Outline: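 Compounds were applied to mgt1 mutant yeast, and growth was then compared against vehicle-treated control cultures to give percent inhibition.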

[4] = NCI Yeast Anticancer Drug Screen. Data for the rad50 strain (AID 155);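 note: 0% = growth of vehicle-only cultures of the same strain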; conditions: S. cerevisiae rad50 strain growth inhibition, active compounds read high
Outline: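 Readout: growth inhibition relative to vehicle-treated cultures. Compound exposure was carried out in a genetically defined yeast strain deficient in DNA damage repair.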

[5] = NCI Yeast Anticancer Drug Screen. Data for the mec2-1 strain (AID 157); conditions: S. cerevisiae mec2-1 strain, active compounds read high
Outline: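 Compounds were applied to mec2-1 yeast cells. Their growth was then compared with that of vehicle-treated cultures to give growth inhibition.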

[6] = NCI Yeast Anticancer Drug Screen. Data for the rad14 strain (AID 159);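 note: 0% = growth of vehicle-treated control cultures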; conditions: S. cerevisiae rad14 strain growth inhibition, active compounds read high
Outline: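 Growth inhibition vs vehicle controls; genetically altered yeast strain (DNA damage repair defect) treated with test compounds.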

[7] = NCI Yeast Anticancer Drug Screen. Data for the sgs1 mgt1 strain (AID 161);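 note: 0% = growth of cultures given vehicle only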; conditions: S. cerevisiae sgs1 mgt1 strain, active compounds read high
Outline: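 Percent growth inhibition was derived by comparing compound-exposed mutant yeast with vehicle-exposed cultures. The strain carries alterations in DNA damage repair.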

[8] = NCI Yeast Anticancer Drug Screen. Data for the cln2 rad14 strain (AID 165);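 note: 0% = growth equal to vehicle treated cultures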; conditions: S. cerevisiae cln2 rad14 strain, active compounds read high
Outline: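 Strain: cln2 rad14 yeast, altered in cell cycle control and DNA damage repair. Read-out: growth inhibition vs vehicle.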

[9] = NCI Yeast Anticancer Drug Screen. Data for the bub3 strain (AID 167); conditions: S. cerevisiae bub3 mutant strain, active compounds read high
Outline: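 Readout: yeast growth inhibition, expressed relative to vehicle-only wells. The test organism is a mutant strain from a panel with lesions in DNA repair or checkpoint genes.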

[10] = NCI Yeast Anticancer Drug Screen. Data for the mlh1 strain (AID 171);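 note: 0% = growth of vehicle-treated control cultures of the same strain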; conditions: S. cerevisiae mlh1 strain growth inhibition, active compounds read high
Outline: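 Test agents were incubated with yeast bearing a defined DNA damage repair or cell cycle control alteration; values are growth inhibition normalised to vehicle-treated cultures.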

[11] = NCI Yeast Anticancer Drug Screen. Data for the sgs1 strain (AID 173);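 note: 0% = growth of vehicle-only control cultures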; conditions: S. cerevisiae sgs1 mutant, active compounds read high
Outline: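 Strain with an altered DNA repair or cell cycle pathway exposed to compound. Growth then measured. Value = inhibition versus vehicle control.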

[12] = NCI Yeast Anticancer Drug Screen. Data for the mlh1 rad18 strain (AID 175); conditions: S. cerevisiae mlh1 rad18 strain growth inhibition, active compounds read high
Outline: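 A repair-deficient yeast strain is exposed to test compound, and growth is scored relative to vehicle-treated controls.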

[13] = NCI Yeast Anticancer Drug Screen. Data for the rad18 strain (AID 177); conditions: S. cerevisiae rad18 mutant growth inhibition, active compounds read high
Outline: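 DNA-repair-defective yeast; compound treatment; growth inhibition scored against vehicle.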

[14] = at 5.0 µM (retest, dose inferred, filed as 0.5)
[15] = at 50.0 µM (retest, dose inferred, filed as 5.0)

Measured: growth inhibition

Cc1nn(-c2cc(Cl)ccc2[N+](=O)[O-])c(C)c1Cl
inactive: [1]; at 1.2 µM 1% | [1]; at 3.7 µM 3% | [1]; at 11.0 µM 2% | [1]; at 33.0 µM 3% | [1]; at 100.0 µM 2% | [2]; at 1.2 µM -1% | [2]; at 3.7 µM -1% | [2]; at 11.0 µM 1% | [2]; at 33.0 µM -1% | [2]; at 100.0 µM 2% | [3]; at 1.2 µM -2% | [3]; at 3.7 µM -2% | [3]; at 11.0 µM 4% | [3]; at 33.0 µM -8% | [3]; at 100.0 µM 7% | [4]; at 1.2 µM 0% | [4]; at 3.7 µM 1% | [4]; [14] -20% | [4]; at 11.0 µM -16% | [4]; at 33.0 µM 2% | [4]; [15] -9% | [4]; at 50.0 µM 50% | [4]; at 100.0 µM 2% | [5]; at 1.2 µM 7% | [5]; at 3.7 µM 0% | [5]; [14] -7% | [5]; at 11.0 µM 3% | [5]; at 33.0 µM 2% | [5]; [15] -18% | [5]; at 50.0 µM 54.1% | [5]; at 100.0 µM 4% | [6]; at 1.2 µM -1% | [6]; at 3.7 µM 0% | [6]; at 11.0 µM 4% | [6]; at 33.0 µM 2% | [6]; at 100.0 µM 3% | [7]; [14] -15% | [7]; [15] -10% | [7]; at 50.0 µM 43.6% | [8]; [14] 39% | [8]; [15] 4% | [8]; at 50.0 µM 26.1% | [9]; at 1.2 µM 1% | [9]; at 3.7 µM 7% | [9]; [14] -6% | [9]; at 11.0 µM 20% | [9]; at 33.0 µM 24% | [9]; [15] -6% | [9]; at 50.0 µM 64.2% | [9]; at 100.0 µM 16% | [10]; at 1.2 µM 0% | [10]; at 3.7 µM 2% | [10]; at 11.0 µM 3% | [10]; at 33.0 µM 1% | [10]; at 100.0 µM 3% | [11]; at 1.2 µM -1% | [11]; at 3.7 µM -2% | [11]; at 11.0 µM -1% | [11]; at 33.0 µM -1% | [11]; at 100.0 µM 2% | [12]; [14] -3% | [12]; [15] -9% | [12]; at 50.0 µM 15.2% | [13]; at 1.2 µM 2% | [13]; at 3.7 µM 2% | [13]; at 11.0 µM 2% | [13]; at 33.0 µM -14% | [13]; at 100.0 µM 1%
